Values joined by “and” are separate entries in the source; they are usually repeats but may differ in a detail not shown here. Equal values may be shown once. Results filed as inconclusive are left out. More than one record can exist for a structure, and the calls need not agree. Active and inactive are the calls of the source.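 The calls were made as follows, unless noted: active = normalized viability below 100% at a tested concentration; inactive = the rest.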
Experiments:
[1] = growth inhibition of DIPG glioma cells, dose response, cell-based, SU-DIPG-XIII, MIPE4.0, CellTiter-Glo, qHTS (AID 1347061; cut-off not given, nearly all actives have AC50 up to about 37 µM;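 also: cells exposed to compound for 48 hours before readout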); conditions: SU-DIPG-XIII viability, CellTiter-Glo ATP luminescence
[2] = growth inhibition of DIPG glioma cells, dose response, cell-based, JHH-DIPG-1, MIPE4.0, CellTiter-Glo, qHTS (AID 1347062; cut-off not given, nearly all actives have AC50 up to about 27 µM); conditions: JHH-DIPG-1 viability, CellTiter-Glo ATP luminescence
[3] = growth inhibition of DIPG glioma cells, dose response, cell-based, SU-DIPG-IV, MIPE4.0, CellTiter-Glo, qHTS (AID 1347063; cut-off not given, nearly all actives have AC50 up to about 30 µM;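 also: compound exposure lasted 48 hours before the viability readout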); conditions: SU-DIPG-IV viability, CellTiter-Glo ATP luminescence
[4] = viability loss in pontine glioma line – cell-based, SU-DIPG-XXV, MIPE5.0, CellTiter-Glo, qHTS, dose response (AID 1347065; cut-off not given, nearly all actives have AC50 up to about 26 µM;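 also: cells exposed to compound for 48 hours before ATP readout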); conditions: CellTiter-Glo ATP luminescence
[5] = SU-DIPG-VI glioma cell viability, MIPE4.0 library, CellTiter-Glo luminescence, qHTS (AID 1347066; cut-off not given, nearly all actives have AC50 up to about 30 µM;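 also: cells exposed to compound for 48 hours before readout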); conditions: CellTiter-Glo ATP luminescence
[6] = modifiers of HSF1 nuclear foci, imaging, Selleck Cancer Library (AID 1347162; in the data active = plate-normalised HSF1 focus index below about 0.46); conditions: human cells, at 10 µM; SSMD: measured here: HSF1 foci SSMD mean; cell count: measured here: cell number; plate-normalised HSF1 focus index: stronger effect = lower value
[7] = ovarian cancer cell viability with rucaparib, profiling panel, oncology-focused library, rucaparib conditional (AID 1508598); conditions: patient-derived ovarian cancer cells, CellTiter-Glo viability, 144 h, stronger effect = lower value
[8] = LFS_MB_P medulloblastoma growth inhibition, cell-based, chromothripsis tumors, cisplatin or BGB combos (AID 1671449; in the data active = inhibition above about 80%;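 also: cells exposed for 96 hours; 0% = vehicle DMSO and 100% = killing by high DMSO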); conditions: LFS_MB_P medulloblastoma cells
[9] = HDN33 neuroblastoma growth inhibition, cell-based, chromothripsis tumors, cisplatin or BGB combos (AID 1671450; in the data active = inhibition above about 80%;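 also: cells exposed to compound for four days; 0% = vehicle DMSO and 100% = cell killing by high DMSO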); conditions: HDN33 neuroblastoma cells, stronger effect = higher value
[10] = ICB984 medulloblastoma cell growth inhibition, synergistic combos for chromothripsis tumors, cisplatin or BGB combos (AID 1671451; call rule not given here;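 also: cells exposed for 96 hours before readout; 0% = vehicle DMSO and 100% = killing by high DMSO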); conditions: ICB984 medulloblastoma cells, drug combinations, stronger effect = higher value
[11] = LFS_MB_1R medulloblastoma cell growth inhibition, synergistic combos for chromothripsis tumors, cisplatin or BGB combos (AID 1671452; in the data active = inhibition above about 80%;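 also: cells exposed for 96 hours before readout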); conditions: LFS_MB_1R medulloblastoma cells, stronger effect = higher value
[12] = HTB85 osteosarcoma cell growth inhibition, synergistic combos for chromothripsis tumors, BGB or cisplatin IC20 combos (AID 1671453; in the data active = inhibition above about 80%;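 also: cells exposed for 96 hours before readout; 0% = vehicle DMSO and 100% = high DMSO killing control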); conditions: HTB85 osteosarcoma cells, drug combinations, stronger effect = higher value
[13] = MDA-MB-436 breast carcinoma cell growth inhibition, synergistic combos for chromothripsis tumors, BGB or cisplatin combos (AID 1671458; call rule not given here;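 also: cells exposed for 96 hours; 0% = vehicle DMSO and 100% = killing by high DMSO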); conditions: MDA-MB-436 breast carcinoma growth inhibition, drug combinations, stronger effect = higher value
[14] = growth inhibition of BT084 medulloblastoma cells, cell-based, ICGC_MB145, cisplatin and BGB IC40 combos (AID 1671461; in the data active = inhibition above about 80%;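 also: cells exposed to drugs for 96 hours; 0% = vehicle DMSO and 100% = high DMSO full killing control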); conditions: drug combinations, stronger effect = higher value
[15] = growth inhibition of RCMB18 medulloblastoma cells, cell-based, cisplatin and BGB IC40 combos (AID 1671462; in the data active = inhibition above about 80%;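 also: cells exposed to compound for four days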); conditions: stronger effect = higher value
[16] = growth inhibition of CRL1545 osteosarcoma cells, cell-based, cisplatin and BGB IC20 combos (AID 1671464; in the data active = inhibition above about 80%;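 also: cells exposed to compound for 96 hours before readout; 0% = vehicle DMSO and 100% = high DMSO killing control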); conditions: stronger effect = higher value
[17] = measured here: combination with BGB IC40, at 0.05 µM
[18] = measured here: with BGB IC20 combination, at 0.5 µM
[19] = measured here: with cisplatin IC20 combination, at 0.5 µM
[20] = measured here: combination with cisplatin, at 0.5 µM

Structure (SMILES): C/C(=C\C(=O)Nc1ccccc1C(=O)O)c1ccc2ccccc2c1
- outcome [1]: inactive
- outcome [2]: inactive
- outcome [3]: inactive
- outcome [4]: inactive
- outcome [5]: inactive
- SSMD [6]: 2.21 and 1.02
- cell count [6]: 7410 and 6940
- plate-normalised HSF1 focus index [6]: 1.08 (inactive) and 1.06 (inactive)
- viability ([7]; at 0.000305 µM, OCI-C5x cells, with rucaparib 10 µM, 100% = cells with rucaparib alone): 89.1% (active)
- viability ([7]; at 0.000305 µM, OCI-C5x cells, without rucaparib): 109% (inactive)
- viability ([7]; at 0.000305 µM, OCI-P5x cells, with rucaparib 20 µM, 100% = cells with rucaparib alone): 107% (inactive)
- viability ([7]; at 0.000305 µM, OCI-P5x cells, without rucaparib): 103% (inactive)
- viability ([7]; at 0.00122 µM, OCI-C5x cells, with rucaparib 10 µM, 100% = cells with rucaparib alone): 102% (inactive)
- viability ([7]; at 0.00122 µM, OCI-C5x cells, without rucaparib): 107% (inactive)
- viability ([7]; at 0.00122 µM, OCI-P5x cells, with rucaparib 20 µM, 100% = cells with rucaparib alone): 96.8% (active)
- viability ([7]; at 0.00122 µM, OCI-P5x cells, without rucaparib): 101% (inactive)
- viability ([7]; at 0.00488 µM, OCI-C5x cells, with rucaparib 10 µM, 100% = cells with rucaparib alone): 92.9% (active)
- viability ([7]; at 0.00488 µM, OCI-C5x cells, without rucaparib): 110% (inactive)
- viability ([7]; at 0.00488 µM, OCI-P5x cells, with rucaparib 20 µM, 100% = cells with rucaparib alone): 112% (inactive)
- viability ([7]; at 0.00488 µM, OCI-P5x cells, without rucaparib): 103% (inactive)
- viability ([7]; at 0.0195 µM, OCI-C5x cells, with rucaparib 10 µM, 100% = cells with rucaparib alone): 111% (inactive)
- viability ([7]; at 0.0195 µM, OCI-C5x cells, without rucaparib): 111% (inactive)
- viability ([7]; at 0.0195 µM, OCI-P5x cells, with rucaparib 20 µM, 100% = cells with rucaparib alone): 106% (inactive)
- viability ([7]; at 0.0195 µM, OCI-P5x cells, without rucaparib): 112% (inactive)
- viability ([7]; at 0.0781 µM, OCI-C5x cells, with rucaparib 10 µM, 100% = cells with rucaparib alone): 95.3% (active)
- viability ([7]; at 0.0781 µM, OCI-C5x cells, without rucaparib): 104% (inactive)
- viability ([7]; at 0.0781 µM, OCI-P5x cells, with rucaparib 20 µM, 100% = cells with rucaparib alone): 109% (inactive)
- viability ([7]; at 0.0781 µM, OCI-P5x cells, without rucaparib): 113% (inactive)
- viability ([7]; at 0.313 µM, OCI-C5x cells, with rucaparib 10 µM, 100% = cells with rucaparib alone): 94.4% (active)
- viability ([7]; at 0.313 µM, OCI-C5x cells, without rucaparib): 111% (inactive)
- viability ([7]; at 0.313 µM, OCI-P5x cells, with rucaparib 20 µM, 100% = cells with rucaparib alone): 109% (inactive)
- viability ([7]; at 0.313 µM, OCI-P5x cells, without rucaparib): 110% (inactive)
- viability ([7]; at 1.25 µM, OCI-C5x cells, with rucaparib 10 µM, 100% = cells with rucaparib alone): 95.9% (active)
- viability ([7]; at 1.25 µM, OCI-C5x cells, without rucaparib): 108% (inactive)
- viability ([7]; at 1.25 µM, OCI-P5x cells, with rucaparib 20 µM, 100% = cells with rucaparib alone): 116% (inactive)
- viability ([7]; at 1.25 µM, OCI-P5x cells, without rucaparib): 118% (inactive)
- viability ([7]; at 5 µM, OCI-C5x cells, with rucaparib 10 µM, 100% = cells with rucaparib alone): 89.8% (active)
- viability ([7]; at 5 µM, OCI-C5x cells, without rucaparib): 98.2% (active)
- viability ([7]; at 5 µM, OCI-P5x cells, with rucaparib 20 µM, 100% = cells with rucaparib alone): 119% (inactive)
- viability ([7]; at 5 µM, OCI-P5x cells, without rucaparib): 117% (inactive)
- inhibition ([8]; at 0.5 µM, stronger effect = higher value): 102% (active) and -1.28% (inactive)
- inhibition ([8]; measured here: combination with BGB IC20, at 0.005 µM): 9.03% and -7.31%
- inhibition ([8]; measured here: combination with BGB IC40, at 0.005 µM): -18.4% and -24.9%
- inhibition [8, 17]: 19.3% and -24.1%
- inhibition ([8]; measured here: combination with cisplatin, at 0.5 µM, stronger effect = higher value): 113% and 3.01%
- inhibition ([8]; measured here: combination with cisplatin, at 5 µM, stronger effect = higher value): 13.4% and -26.4%
- inhibition ([9]; BGB combo, at 5 µM): -23.7% and -49.5%
- inhibition ([9]; at 0.5 µM): -19.3% (inactive) and -46.7% (inactive)
- inhibition ([9]; cisplatin combo, at 5 µM): -7.72% and -22.6%
- inhibition [9, 18]: -14.6% and -44.4%
- inhibition [9, 19]: -15.2% and -49.7%
- inhibition ([9]; single agent, at 5 µM): -14% and -26%
- inhibition ([10]; BGB IC20 combo, at 0.005 µM): -36.5% and -10.3%
- inhibition ([10]; BGB IC40 combo, at 0.005 µM): 5.4% and -31%
- inhibition ([10]; BGB IC40 combo, at 0.05 µM): -10.6% and -21.5%
- inhibition ([10]; at 0.5 µM): -6.99% (inactive) and -24.5% (inactive)
- inhibition ([10]; cisplatin combo, at 0.05 µM): -10.6% and -25.9%
- inhibition ([10]; cisplatin combo, at 0.5 µM): -7.39% and -29.2%
- inhibition ([10]; cisplatin combo, at 5 µM): 6.72% and -34%
- inhibition ([10]; measured here: 5 uM single agent, at 5 µM): -9.64% and -30.6%
- inhibition ([11]; at 0.5 µM): -15% (inactive) and -22.4% (inactive)
- inhibition [11, 17]: -9.05% and -43.4%
- inhibition [11, 20]: -18.5% and -27.8%
- inhibition ([11]; measured here: combination with cisplatin, at 5 µM): -22.6% and -72.2%
- inhibition ([12]; at 0.5 µM): -22.4% (inactive) and -26.8% (inactive)
- inhibition ([12]; measured here: with BGB IC20, at 0.5 µM): -27.7% and -32.5%
- inhibition ([12]; measured here: with BGB IC20, at 5 µM): -14.9% and -24.4%
- inhibition ([12]; measured here: with cisplatin IC20, at 0.5 µM): -22.7% and -28.1%
- inhibition ([12]; measured here: with cisplatin IC20, at 5 µM): -19.8% and -17.3%
- inhibition ([12]; single agent, at 5 µM): -20.6% and -16.3%
- inhibition ([13]; at 0.5 µM): -3.17% (inactive) and -21% (inactive)
- inhibition ([13]; measured here: BGB combination, at 0.5 µM): -3.42% and -32.5%
- inhibition ([13]; measured here: BGB combination, at 5 µM): -2.03% and -11.9%
- inhibition ([13]; measured here: cisplatin combination, at 0.5 µM): -4.64% and -12.8%
- inhibition ([13]; measured here: cisplatin combination, at 5 µM): -4.62% and -6.3%
- inhibition ([14]; at 0.5 µM): -6.83% (inactive) and -5.19% (inactive)
- inhibition ([14]; cisplatin combination, at 0.5 µM): -15% and -25.6%
- inhibition ([14]; cisplatin combination, at 5 µM): -24.9% and -2.65%
- inhibition ([14]; measured here: BGB IC40 combination 0.05 uM, at 0.05 µM): -17.8% and 7.75%
- inhibition ([14]; single agent, at 5 µM): 11.2% and -10.1%
- inhibition ([15]; at 0.5 µM): -1.42% (inactive) and -24.1% (inactive)
- inhibition ([15]; cisplatin combo, at 5 µM): 5.73% and -10.2%
- inhibition ([15]; measured here: BGB IC40 combination, at 0.05 µM): -5.49% and -16.6%
- inhibition [15, 20]: -31.4% and -50.1%
- inhibition ([15]; single agent, at 5 µM): -4.52% and -12.1%
- inhibition ([16]; at 0.5 µM): -35.2% (inactive) and -65.1% (inactive)
- inhibition [16, 18]: -24.4% and -56.6%
- inhibition [16, 19]: -40.6% and -72.1%
- inhibition ([16]; single agent, at 0.05 µM): -15.5% and -44.7%
- inhibition ([16]; single agent, at 5 µM): -12.5% and -53.7%
